By inhibition is commonly meant the drop in the measured response relative to a control, in per cent.

Records with an inconclusive call do not appear. The source made the active and inactive calls.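 Rule for the calls, unless noted: active = differentiation response of at least 50%, scaled between solvent and reference control, from cells with both markers; inactive = the rest.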

The nature of assay [1]: rapamycin-like changes in RPL19A-GFP expression – cell-based, S. cerevisiae, multiplex flow cytometry, primary screen (AID 1862; in the data active = percent of DMSO control GFP below about 86%;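 note: lower values mimic rapamycin by blocking the RPL19A rise seen in DMSO cells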). The settings on record: S. cerevisiae RPL19A-GFP strain, flow cytometry fluorescence, 3 h; at 10 µM; stronger effect = lower value.
The nature of assay [2]: TOR pathway GLN3 branch reporter MEP2-GFP changes – S. cerevisiae, multiplex flow cytometry, primary screen (AID 1867;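 active = GFP response, as percent of the DMSO control, above the screen-wide mean plus 3 SD, about 139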;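 note: median GFP channel fluorescence of barcode-gated MEP2-GFP cells measured by flow cytometry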). The conditions noted are these: S. cerevisiae MEP2-GFP strain, 3 h, at 10 µM, stronger effect = higher value, 100% means same as DMSO wells. A general note: In flow cytometry, cells or beads pass a laser one at a time.
The nature of assay [3]: TOR pathway RTG branch CIT2 reporter changes – S. cerevisiae, GFP fusion, multiplex flow cytometry, primary screen (AID 1870;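 active = percent response above a set limit, the screen-wide mean plus 3 SD, cut at about 130% in these data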;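 note: barcoded CIT2-GFP strain pooled with four other GFP strains with rapamycin as positive control; median GFP fluorescence per well over plate mean of DMSO wells so 100% = DMSO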). The conditions noted are these: S. cerevisiae CIT2-GFP expression, 3 h, at 10 µM, stronger effect = higher value.
Assay [4] in a line: TOR pathway LAP4-GFP level changes – S. cerevisiae, multiplex flow cytometry, primary screen (AID 1873;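 active = GFP signal, as percent of the solvent control, above the screen mean plus 3 SD, about 149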). The conditions noted are these: S. cerevisiae LAP4-GFP expression, 3 h, at 10 µM, stronger effect = higher value.
Assay [5] is described as follows: yeast AGP1-GFP level changes, GLN3 branch – cell-based, multiplex flow cytometry, S. cerevisiae, primary screen (AID 1887;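 active = GFP signal above the screen-wide mean plus 3 SD, that is over about 124.5% of the solvent control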;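 note: AGP1-GFP fusion strain of S. cerevisiae within a five-strain barcoded multiplex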). The conditions noted are these: 3 h, at 10 µM, stronger effect = higher value.
The nature of assay [6]: reduced mouse 2C T cell binding to pMHC/ICAM-1 vesicles – MLPCN validation set, flow cytometry, LFA-1/ICAM-1 modulator project, pilot screen (AID 2523;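 active = response below a set limit, under 55% cells CD8-positive and vesicle-bound, and CD8 cells' 90th-percentile brightness under 279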;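 for vesicle binding response: mean PE anti-B7-1 fluorescence of CD8+ cells relative to row control; 100% = QL9-loaded vesicles with DMSO vehicle in the same plate row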). The conditions noted are these: 2C mouse CD8+ T cells, at 7 µM, stronger effect = lower value; double positive events: measured here: CD8+/vesicle+ event percentage.
Assay [7] deals with Integrin beta-1 (Homo sapiens) + Integrin alpha-4 (Homo sapiens) (UniProt P13612+P05556). The experiment in a line: alpha4beta1 integrin LIBS antibody binding reduction – U937 cells, HUTS-21 mAb, flow cytometry, validation set, VLA-4 allosteric modulator project, pilot screen (AID 2674;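 active = inhibition above 50%, about 3 SD of the validation set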;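 note: antibody binding induced by the VLA-4 ligand LDV present at three times its Kd; 0% = LDV ligand with antibody and no compound and 100% = antibody without LDV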). The conditions noted are these: HUTS-21 LIBS mAb binding, at 6.7 µM, stronger effect = higher value, binding induced by LDV ligand.

The nature of assay [8]: calorie-restriction mimetic ROS inhibitors, yeast – validation compound set, pilot screen (AID 2706;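 active = superoxide response below 65% of plate, a cut near 3 SD across the whole screen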;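 note: yeast exposed to compound for one week at 30 degrees C before staining; 100% = mean of all compound wells on the same plate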). The settings on record: S. cerevisiae aging, superoxide DHE fluorescence; at 10 µM; stronger effect = lower value.
Assay [9] deals with Beta-adrenergic receptor kinase 1 (Homo sapiens) (UniProt P25098). The experiment in a line: GRK2 binders displacing RNA aptamer, biochemical, validation, human GRK2, bead flow cytometry (AID 488806;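 active = aptamer binding inhibition above 30%, about 3 SD of noise from non-fluorescent compounds; inactive = inhibition at or below 30%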). The conditions noted are these: bead-bound GRK2, FAM-aptamer displacement, at 10 µM, stronger effect = higher value.
Assay [10] concerns the target Beta-2 adrenergic receptor (Homo sapiens) (UniProt P07550). Nature of the assay: agonist-induced loss of surface beta2AR – cell-based, FAP fluorogen, flow cytometry, validation set, pilot screen (AID 504459;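 active = percent response above 42, roughly 3 SD of non-fluorescent test compounds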;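 note: agonist-driven loss of surface beta2AR via internalization measured by FAP dye flow cytometry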). The conditions noted are these: Am2.2-beta2AR cells, at 10 µM, stronger effect = higher value.
Assay [11] deals with AP-2 complex subunit beta (Homo sapiens) (UniProt P63010). Nature of the assay: beta-arrestin/AP2 interaction blockers – biochemical, validation set, GST-AP2 beads, flow cytometry, pilot screen (AID 504541;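 active = inhibition above 54%, about 3 SD of non-fluorescent compounds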;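 note: AP2 carries R879A mutation and is captured from E. coli lysate; bead-bound FITC arrestin peptide fluorescence measuring arrestin peptide binding to AP2; 0% = DMSO wells and 100% = excess unlabeled arrestin peptide control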). The settings on record: FITC arrestin peptide, at 10 µM, stronger effect = higher value, AP2 beta2 appendage fragment, R879A mutant.
Assay [12] in a line: cytosolic pH regulators acting via V-ATPase – S. cerevisiae, pHLuorin, HTS validation (AID 504600; in the data active = response above about 15%;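 note: plate controls were DMSO for no effect and reference compound for full effect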). The conditions noted are these: V-ATPase proton transport, at 10 µM, stronger effect = higher value.
Assay [13] concerns anti-desmoglein-3 scFv antibody binding to human DSG3. The experiment in a line: blockers of pathogenic pemphigus antibody–desmoglein-3 binding – biochemical, validation compound set, bead-based, flow cytometry, pilot screen (AID 588368;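 active = binding below the plate cutoff, the plate median minus 3 SD, with a reading above zero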;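 note: signal is the median channel fluorescence of bead-bound GFP antibody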). The settings on record: Protein G beads, DSG3-Fc, scFv-GFP binding, at 10 µM, stronger effect = lower value.
The nature of assay [14]: Nile Red efflux blockade in pump-expressing yeast – validation compound set, multiplex, phenotypic, pilot screen (AID 588506;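 active = efflux inhibition above 0.42, the validation set average plus 4 SD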;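 note: Nile Red retained in cells so higher fluorescence means more efflux inhibition; 0 = negative control wells and 1 = enniatin B 25 µM full block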). The settings on record: S. cerevisiae pump-expressing triplex, Nile Red efflux flow cytometry; at 10 µM; stronger effect = higher value; the pumps come from Candida albicans.
The target of assay [15] is ATP-binding cassette sub-family B member 6 (Homo sapiens) (UniProt Q9NP58). The experiment in a line: blockers of ABCB6-driven porphyrin uptake – K562-ABCB6 cells, flow cytometry, validation set, pilot screen (AID 588550;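 active = inhibition above the screen-wide mean plus 3 SD, about 51%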;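 note: 0% = DMSO wells and 100% = benzethonium chloride 70 µM positive control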). The settings on record: K562-ABCB6 porphyrin accumulation, 1 h, at 10 µM, stronger effect = higher value.
Assay [16] can be described thus: AML differentiation inducers, ER-HoxA9 marrow cells – cell-based, GFP/MAC1 double positive, flow cytometry, validation set, primary screen (AID 588685).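 Note: compound exposure lasts four days before antibody staining and flow analysis; 0% = DMSO wells and 100% = 5 µM fulvestrant positive control.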 The settings on record: stronger effect = higher value, normalized: vehicle 0, fulvestrant 100.

AP-2 complex subunit beta (Homo sapiens), sequence (P63010 whole entry, looked up, the tested form may be a part, one chain of several): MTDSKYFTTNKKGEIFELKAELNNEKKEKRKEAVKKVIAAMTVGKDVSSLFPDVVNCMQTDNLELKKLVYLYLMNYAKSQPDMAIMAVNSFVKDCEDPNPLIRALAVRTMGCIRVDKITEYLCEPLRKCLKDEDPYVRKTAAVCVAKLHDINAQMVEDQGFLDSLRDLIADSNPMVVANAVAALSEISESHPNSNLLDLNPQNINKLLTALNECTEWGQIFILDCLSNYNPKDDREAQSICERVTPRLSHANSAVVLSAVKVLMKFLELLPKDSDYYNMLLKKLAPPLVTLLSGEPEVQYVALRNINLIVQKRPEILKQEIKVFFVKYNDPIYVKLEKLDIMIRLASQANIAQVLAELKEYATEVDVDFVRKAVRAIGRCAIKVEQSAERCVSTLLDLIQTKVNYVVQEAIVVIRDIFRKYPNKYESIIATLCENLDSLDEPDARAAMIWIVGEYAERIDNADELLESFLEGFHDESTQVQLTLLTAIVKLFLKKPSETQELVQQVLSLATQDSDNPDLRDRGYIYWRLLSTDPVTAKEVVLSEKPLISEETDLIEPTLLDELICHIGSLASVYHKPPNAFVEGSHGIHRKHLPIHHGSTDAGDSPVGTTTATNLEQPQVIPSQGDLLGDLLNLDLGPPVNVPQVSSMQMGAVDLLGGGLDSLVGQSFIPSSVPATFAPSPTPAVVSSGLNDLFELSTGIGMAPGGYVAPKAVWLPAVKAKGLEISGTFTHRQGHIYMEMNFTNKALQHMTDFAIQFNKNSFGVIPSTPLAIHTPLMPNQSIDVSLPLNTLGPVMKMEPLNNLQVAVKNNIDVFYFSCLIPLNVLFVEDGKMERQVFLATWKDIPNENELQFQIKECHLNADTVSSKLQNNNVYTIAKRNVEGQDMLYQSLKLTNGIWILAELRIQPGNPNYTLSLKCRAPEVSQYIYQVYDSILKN
Integrin beta-1 (Homo sapiens) + Integrin alpha-4 (Homo sapiens), sequence (P05556 whole entry, looked up): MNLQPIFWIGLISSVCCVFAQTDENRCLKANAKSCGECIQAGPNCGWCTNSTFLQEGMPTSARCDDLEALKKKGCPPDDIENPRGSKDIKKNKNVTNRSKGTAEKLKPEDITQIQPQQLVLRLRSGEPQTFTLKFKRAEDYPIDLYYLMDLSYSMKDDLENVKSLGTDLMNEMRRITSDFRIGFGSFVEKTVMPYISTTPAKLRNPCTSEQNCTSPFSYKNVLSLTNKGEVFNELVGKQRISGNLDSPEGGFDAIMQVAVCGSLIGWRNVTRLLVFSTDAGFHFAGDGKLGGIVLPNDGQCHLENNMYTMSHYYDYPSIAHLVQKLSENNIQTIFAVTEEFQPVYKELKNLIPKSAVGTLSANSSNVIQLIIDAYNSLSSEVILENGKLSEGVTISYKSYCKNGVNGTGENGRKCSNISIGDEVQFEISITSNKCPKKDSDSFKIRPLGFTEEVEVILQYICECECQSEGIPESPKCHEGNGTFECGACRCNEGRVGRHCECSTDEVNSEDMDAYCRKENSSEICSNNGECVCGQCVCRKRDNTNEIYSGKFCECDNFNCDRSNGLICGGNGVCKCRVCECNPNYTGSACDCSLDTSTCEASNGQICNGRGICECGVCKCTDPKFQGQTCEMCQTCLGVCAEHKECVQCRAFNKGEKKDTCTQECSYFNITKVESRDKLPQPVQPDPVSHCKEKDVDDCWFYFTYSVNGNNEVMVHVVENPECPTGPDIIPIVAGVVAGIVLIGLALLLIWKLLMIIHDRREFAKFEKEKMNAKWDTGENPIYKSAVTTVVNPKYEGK
Integrin beta-1 (Homo sapiens) + Integrin alpha-4 (Homo sapiens), sequence (P13612 whole entry, looked up): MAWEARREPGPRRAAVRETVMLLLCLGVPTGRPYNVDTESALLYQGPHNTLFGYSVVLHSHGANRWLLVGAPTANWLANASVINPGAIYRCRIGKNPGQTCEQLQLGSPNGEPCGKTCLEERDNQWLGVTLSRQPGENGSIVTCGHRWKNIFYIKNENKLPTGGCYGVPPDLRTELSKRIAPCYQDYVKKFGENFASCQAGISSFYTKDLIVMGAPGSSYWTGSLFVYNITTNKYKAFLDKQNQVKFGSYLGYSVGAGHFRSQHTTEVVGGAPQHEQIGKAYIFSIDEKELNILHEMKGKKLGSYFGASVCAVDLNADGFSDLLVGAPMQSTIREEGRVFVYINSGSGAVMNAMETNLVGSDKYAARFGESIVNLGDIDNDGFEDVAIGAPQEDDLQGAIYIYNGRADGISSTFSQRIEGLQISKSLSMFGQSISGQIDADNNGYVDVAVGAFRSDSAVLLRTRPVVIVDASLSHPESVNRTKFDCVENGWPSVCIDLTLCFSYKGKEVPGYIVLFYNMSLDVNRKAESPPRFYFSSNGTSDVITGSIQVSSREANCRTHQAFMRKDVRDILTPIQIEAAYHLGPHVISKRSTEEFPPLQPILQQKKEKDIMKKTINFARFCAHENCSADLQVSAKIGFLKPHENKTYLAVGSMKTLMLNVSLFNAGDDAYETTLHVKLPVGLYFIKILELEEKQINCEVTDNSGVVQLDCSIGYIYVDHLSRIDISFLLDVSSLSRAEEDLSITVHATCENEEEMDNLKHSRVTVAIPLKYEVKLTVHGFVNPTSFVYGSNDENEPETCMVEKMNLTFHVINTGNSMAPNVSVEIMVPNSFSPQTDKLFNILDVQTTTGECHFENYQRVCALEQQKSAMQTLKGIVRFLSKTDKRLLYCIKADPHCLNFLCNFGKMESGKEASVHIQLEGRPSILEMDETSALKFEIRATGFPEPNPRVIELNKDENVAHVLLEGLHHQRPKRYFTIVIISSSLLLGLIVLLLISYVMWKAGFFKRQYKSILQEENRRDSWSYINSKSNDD
ATP-binding cassette sub-family B member 6 (Homo sapiens), sequence (Q9NP58 whole entry, looked up): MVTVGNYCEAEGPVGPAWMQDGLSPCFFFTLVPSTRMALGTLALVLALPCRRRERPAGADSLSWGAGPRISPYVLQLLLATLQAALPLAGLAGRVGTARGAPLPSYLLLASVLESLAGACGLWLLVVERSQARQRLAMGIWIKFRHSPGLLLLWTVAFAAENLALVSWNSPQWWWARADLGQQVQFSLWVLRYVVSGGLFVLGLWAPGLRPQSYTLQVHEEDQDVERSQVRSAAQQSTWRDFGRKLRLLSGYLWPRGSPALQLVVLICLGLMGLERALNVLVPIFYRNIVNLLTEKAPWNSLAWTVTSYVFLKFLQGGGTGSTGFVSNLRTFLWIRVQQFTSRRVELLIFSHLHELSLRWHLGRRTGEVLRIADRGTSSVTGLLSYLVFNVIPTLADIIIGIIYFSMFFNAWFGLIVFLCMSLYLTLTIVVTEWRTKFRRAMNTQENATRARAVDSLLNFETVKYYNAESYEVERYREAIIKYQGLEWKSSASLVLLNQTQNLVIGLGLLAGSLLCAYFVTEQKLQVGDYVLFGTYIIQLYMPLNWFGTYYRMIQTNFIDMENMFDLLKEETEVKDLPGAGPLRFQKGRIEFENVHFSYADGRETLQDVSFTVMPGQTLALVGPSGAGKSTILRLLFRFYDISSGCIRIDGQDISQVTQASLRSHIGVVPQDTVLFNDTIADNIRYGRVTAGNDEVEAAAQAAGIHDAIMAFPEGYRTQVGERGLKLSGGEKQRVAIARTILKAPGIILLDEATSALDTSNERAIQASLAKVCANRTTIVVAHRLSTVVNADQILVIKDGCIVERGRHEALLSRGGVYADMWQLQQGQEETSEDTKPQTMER
Beta-2 adrenergic receptor (Homo sapiens), sequence (P07550 whole entry, looked up): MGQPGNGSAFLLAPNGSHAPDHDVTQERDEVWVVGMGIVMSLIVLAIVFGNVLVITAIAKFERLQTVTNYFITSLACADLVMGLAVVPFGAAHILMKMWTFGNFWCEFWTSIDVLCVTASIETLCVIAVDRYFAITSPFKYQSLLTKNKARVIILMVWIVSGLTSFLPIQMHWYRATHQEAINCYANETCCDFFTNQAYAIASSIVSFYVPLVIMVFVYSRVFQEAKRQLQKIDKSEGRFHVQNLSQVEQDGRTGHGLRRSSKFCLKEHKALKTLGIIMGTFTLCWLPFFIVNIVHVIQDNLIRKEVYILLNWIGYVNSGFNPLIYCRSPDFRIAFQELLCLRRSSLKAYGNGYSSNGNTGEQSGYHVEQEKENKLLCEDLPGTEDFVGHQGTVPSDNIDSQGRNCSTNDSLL
Beta-adrenergic receptor kinase 1 (Homo sapiens), sequence (P25098 whole entry, looked up): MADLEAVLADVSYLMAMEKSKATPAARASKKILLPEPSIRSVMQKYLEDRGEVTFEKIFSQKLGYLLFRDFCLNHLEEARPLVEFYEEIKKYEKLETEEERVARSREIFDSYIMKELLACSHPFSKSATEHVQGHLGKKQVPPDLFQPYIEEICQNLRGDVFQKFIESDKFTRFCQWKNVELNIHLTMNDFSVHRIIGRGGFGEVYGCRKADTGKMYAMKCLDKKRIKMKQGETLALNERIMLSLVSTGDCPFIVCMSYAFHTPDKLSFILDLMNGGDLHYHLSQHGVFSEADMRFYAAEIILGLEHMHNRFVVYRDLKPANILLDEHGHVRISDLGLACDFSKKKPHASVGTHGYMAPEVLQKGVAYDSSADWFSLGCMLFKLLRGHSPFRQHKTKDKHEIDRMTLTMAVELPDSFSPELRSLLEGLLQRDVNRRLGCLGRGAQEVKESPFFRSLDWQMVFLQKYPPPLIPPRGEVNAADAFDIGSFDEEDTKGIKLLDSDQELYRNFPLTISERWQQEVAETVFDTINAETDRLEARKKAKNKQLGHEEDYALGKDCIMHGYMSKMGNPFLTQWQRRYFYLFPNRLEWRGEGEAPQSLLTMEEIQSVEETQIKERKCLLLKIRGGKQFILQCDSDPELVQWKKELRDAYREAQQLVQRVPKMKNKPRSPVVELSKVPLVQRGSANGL

For `CC(=O)Oc1ccc(C(c2ccc(OC(C)=O)cc2)c2ccccn2)cc1`, the percent of DMSO control GFP in [1] is 98.9% (inactive). The results for the GFP response vs DMSO in [2] and in assay [4] were 104% (inactive) and 125% (inactive), respectively. In addition, the percent response of DMSO control in assay [3] was 99.6% (inactive). The GFP response, % of DMSO in assay [5] is 117% (inactive). This compound also had a double positive events in assay [6] of 63.6%. Also, the vesicle binding response in assay [6] was 203% (inactive). Also, the inhibition was -42% (inactive) in assay [7], -3.7% (inactive) in assay [11] and 6% (inactive) in assay [15]. The superoxide response (% of plate) in [8] is 105% (inactive). In addition, the aptamer binding inhibition in assay [9] is 4% (inactive). Moreover, the response was -25.8% (inactive) in assay [10] and -1.07% (inactive) in [12]. Further, the binding (% of control) in [13] was 106% (inactive). Further, the efflux inhibition (fraction of control) in [14] is 0.08 (inactive). Further, the differentiation response in assay [16] is -7.94% (inactive).

As for `CC(C)CC1c2[nH]c3ccccc3c2CCN1C(=O)CCC(=O)N(C)C` (stereo not given), the percent of DMSO control GFP in [1] is 90.9% (inactive). Also, the GFP response vs DMSO in assay [2] is 117% (inactive); in assay [4], 79.2% (inactive). In assay [3], the percent response of DMSO control was 107% (inactive). The GFP response, % of DMSO in assay [5] is 93.1% (inactive). For the same compound, the double positive events in assay [6] came to 80.7%. Besides, the vesicle binding response in assay [6] is 264% (inactive). The inhibition was 3.55% (inactive) in assay [7], -2.59% (inactive) in assay [11] and 12% (inactive) in [15]. Moreover, the superoxide response (% of plate) in [8] was 104% (inactive). Further, the aptamer binding inhibition in assay [9] is 4% (inactive). Also, the results for the response in assay [10] and in assay [12] were 6.34% (inactive) and -2.43% (inactive), respectively. For the same compound, the binding (% of control) in [13] was 104% (inactive). In addition, in [14], the efflux inhibition (fraction of control) is -0.31 (inactive). Moreover, the differentiation response in assay [16] was -6.55% (inactive).

Regarding `OCCN1CCN(CCCN2c3ccccc3Sc3ccc(C(F)(F)F)cc32)CC1`, the percent of DMSO control GFP in assay [1] was 104% (inactive). The GFP response vs DMSO in [2] was 104% (inactive); in [4] it was 101% (inactive). In addition, the percent response of DMSO control in [3] is 92.5% (inactive). Moreover, the GFP response, % of DMSO in assay [5] was 115% (inactive). The compound further had a double positive events in [6] of 62.1%. In addition, the vesicle binding response in [6] was 176% (inactive). In addition, the inhibition in [7] is 70.4% (active); in assay [11], 13.1% (inactive); in assay [15], 11% (inactive). The superoxide response (% of plate) in [8] is 90.7% (inactive). The aptamer binding inhibition in assay [9] was -4% (inactive). The response in [10] was 26.4% (inactive); in assay [12], 0.87% (inactive). In assay [13], the binding (% of control) was 111% (inactive). Further, the efflux inhibition (fraction of control) in assay [14] was -0.04 (inactive). Besides, in assay [16], the differentiation response is 0.92% (inactive).

Consider `CC1=NS(=O)(=O)c2cc(Cl)ccc2N1`, for which the percent of DMSO control GFP in assay [1] was 98.8% (inactive). Also, the GFP response vs DMSO is 105% (inactive) in assay [2] and 84.1% (inactive) in assay [4]. Also, in assay [3], the percent response of DMSO control is 93.1% (inactive). Besides, the GFP response, % of DMSO in assay [5] is 97% (inactive). In assay [6], this compound came in with a double positive events of 63.9%. In addition, the vesicle binding response in assay [6] was 964% (inactive). The inhibition in assay [7] is -3.57% (inactive); in assay [11], 14.6% (inactive); in assay [15], 4% (inactive). Further, the superoxide response (% of plate) in assay [8] was 104% (inactive). Also, in assay [9], the aptamer binding inhibition was 3% (inactive). The values for the response in assay [10] and in [12] were -5.04% (inactive) and -1.96% (inactive), respectively. In addition, the binding (% of control) in [13] is 101% (inactive). The efflux inhibition (fraction of control) in assay [14] was -0.1 (inactive). The differentiation response in assay [16] was 34.5% (inactive).

With `NC(=O)c1cccnc1`, the percent of DMSO control GFP in assay [1] was 86.7% (inactive). Besides, the GFP response vs DMSO in [2] is 121% (inactive); in assay [4], 79.8% (inactive). Besides, the percent response of DMSO control in assay [3] is 110% (inactive). Further, the GFP response, % of DMSO in [5] was 98.7% (inactive). Further, the double positive events in assay [6] worked out at 45%. For the same compound, the vesicle binding response in assay [6] is 242% (inactive). Also, the inhibition in assay [7] was 7.43% (inactive); in [11] it was -4.05% (inactive); in assay [15], 9% (inactive). Besides, in assay [8], the superoxide response (% of plate) is 111% (inactive). The aptamer binding inhibition in assay [9] is 3% (inactive). For the same compound, the results for the response in assay [10] and in assay [12] were 8.79% (inactive) and 1.76% (inactive), respectively. Moreover, the binding (% of control) in assay [13] is 99.8% (inactive). Besides, the efflux inhibition (fraction of control) in assay [14] was -0.28 (inactive). In addition, the differentiation response in assay [16] was -1.64% (inactive).

Values taken from PubChem BioAssay.
